{"source": "paper PMC8384837", "about": "“Expanding the binding specificity for RNA recognition by a PUF domain”", "test_in_all_cases": "yeast three-hybrid, YBZ-1, SC-Leu-His + 0.5 mM 3-AT, 4 days", "conditions_in_all_cases": "tags: N-Gal4 AD-HA kept; label: inside an RPR1-promoter hybrid RNA with tandem MS2 sites; ssRNA", "key": {"PUM1 PUF domain R5-LKL": {"molecular_target": "PUM1 PUF domain R5-LKL (Homo sapiens, UniProt Q14671 828-1176, C1007L;R1008K;Q1011L)", "summary_of_the_method": "(§1)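 A centromeric plasmid in strain YBZ-1 co-expressed Pumilio-1 PUF domain libraries, randomized at the three base-contacting residues of each repeat, with matching RNA elements; the strain carries a LexA–MS2 coat fusion and a HIS3 reporter. After four days on SC-Leu (input) or SC-Leu-His + 0.5 mM 3-AT (selection), the repeat regions were PCR-amplified and Illumina-sequenced. The interaction score is the log change in variant frequency from input to selection, using log2 and a pseudocount of 1 where absent.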"}, "PUM1 PUF domain R4-EHG": {"molecular_target": "PUM1 PUF domain R4-EHG (Homo sapiens, UniProt Q14671 828-1176, N971E;Q975G)", "summary_of_the_method": "as §1"}, "PUM1 PUF domain R4-SRG": {"molecular_target": "PUM1 PUF domain R4-SRG (Homo sapiens, UniProt Q14671 828-1176, N971S;H972R;Q975G)", "summary_of_the_method": "as §1"}, "PUM1 PUF domain R4-FNM": {"molecular_target": "PUM1 PUF domain R4-FNM (Homo sapiens, UniProt Q14671 828-1176, N971F;H972N;Q975M)", "summary_of_the_method": "as §1"}, "PUM1 PUF domain R7-RRH": {"molecular_target": "PUM1 PUF domain R7-RRH (Homo sapiens, UniProt Q14671 828-1176, S1079R;N1080R;E1083H)", "summary_of_the_method": "as §1"}, "PUM1 PUF domain R3-SCP": {"molecular_target": "PUM1 PUF domain R3-SCP (Homo sapiens, UniProt Q14671 828-1176, C935S;R936C;Q939P)", "summary_of_the_method": "as §1"}, "PUM1 PUF domain R3-RVN": {"molecular_target": "PUM1 PUF domain R3-RVN (Homo sapiens, UniProt Q14671 828-1176, C935R;R936V;Q939N)", "summary_of_the_method": "as §1"}, "PUM1 PUF domain R3-FRR": {"molecular_target": "PUM1 PUF domain R3-FRR (Homo sapiens, UniProt Q14671 828-1176, C935F;Q939R)", "summary_of_the_method": "as §1"}, "PUM1 PUF domain R3-GIR": {"molecular_target": "PUM1 PUF domain R3-GIR (Homo sapiens, UniProt Q14671 828-1176, C935G;R936I;Q939R)", "summary_of_the_method": "as §1"}, "PUM1 PUF domain R3-RPD": {"molecular_target": "PUM1 PUF domain R3-RPD (Homo sapiens, UniProt Q14671 828-1176, C935R;R936P;Q939D)", "summary_of_the_method": "as §1"}, "PUM1 PUF domain R6-VFK": {"molecular_target": "T1, PUM1 PUF domain R6-VFK (Homo sapiens, UniProt Q14671 828-1176, N1043V;Y1044F;Q1047K)", "T1 sequence": "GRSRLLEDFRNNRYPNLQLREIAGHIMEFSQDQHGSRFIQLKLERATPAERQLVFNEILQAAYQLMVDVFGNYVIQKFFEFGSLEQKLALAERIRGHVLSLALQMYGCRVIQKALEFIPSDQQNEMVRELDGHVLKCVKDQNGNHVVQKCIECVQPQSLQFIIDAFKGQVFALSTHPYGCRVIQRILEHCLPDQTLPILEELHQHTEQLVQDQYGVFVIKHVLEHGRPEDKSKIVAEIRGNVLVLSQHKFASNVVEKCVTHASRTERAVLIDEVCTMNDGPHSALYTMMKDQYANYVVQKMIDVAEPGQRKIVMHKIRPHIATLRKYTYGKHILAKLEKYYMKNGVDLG", "summary_of_the_method": "as §1"}, "PUM1 PUF domain R8-PWI": {"molecular_target": "PUM1 PUF domain R8-PWI (Homo sapiens, UniProt Q14671 828-1176, N1122P;Y1123W;Q1126I)", "summary_of_the_method": "as §1"}}, "data": [{"sequence": "GGCUAGAACUAGUGGAUCCCCCGGCGCCCGGCGGCUCGAGCCCGGGUAAGUGUCAAUAGUCUGCAUGCCGCCGGGCGCCAUGCCUGCAGGUCGACUCUAGAAAACAUG", "values": [{"measurement": "binding signal", "setting": "PUM1 PUF domain R5-LKL", "value": "4 log2 enrichment (interaction score)"}]}, {"sequence": "GGCUAGAACUAGUGGAUCCCCCGGCGCCCGGCGGCUCGAGCCCGGGUAAGUGUACAUAGUCUGCAUGCCGCCGGGCGCCAUGCCUGCAGGUCGACUCUAGAAAACAUG", "values": [{"measurement": "binding signal", "setting": "PUM1 PUF domain R4-EHG", "value": "2.82 log2 enrichment (interaction score)"}, {"measurement": "binding signal", "setting": "PUM1 PUF domain R4-SRG", "value": "0.54 log2 enrichment (interaction score)"}, {"measurement": "binding signal", "setting": "PUM1 PUF domain R4-FNM", "value": "2.87 log2 enrichment (interaction score)"}]}, {"sequence": "GGCUAGAACUAGUGGAUCCCCCGGCGCCCGGCGGCUCGAGCCCGGGUAAGUCUAAAUAGUCUGCAUGCCGCCGGGCGCCAUGCCUGCAGGUCGACUCUAGAAAACAUG", "values": [{"measurement": "binding signal", "setting": "PUM1 PUF domain R7-RRH", "value": "4.29 log2 enrichment (interaction score)"}]}, {"sequence": "GGCUAGAACUAGUGGAUCCCCCGGCGCCCGGCGGCUCGAGCCCGGGUAAGUGUAAUUAGUCUGCAUGCCGCCGGGCGCCAUGCCUGCAGGUCGACUCUAGAAAACAUG", "values": [{"measurement": "binding signal", "setting": "PUM1 PUF domain R3-SCP", "value": "3.31 log2 enrichment (interaction score)"}, {"measurement": "binding signal", "setting": "PUM1 PUF domain R3-RVN", "value": "4.09 log2 enrichment (interaction score)"}, {"measurement": "binding signal", "setting": "PUM1 PUF domain R3-FRR", "value": "2.42 log2 enrichment (interaction score)"}, {"measurement": "binding signal", "setting": "PUM1 PUF domain R3-GIR", "value": "1.55 log2 enrichment (interaction score)"}, {"measurement": "binding signal", "setting": "PUM1 PUF domain R3-RPD", "value": "3.79 log2 enrichment (interaction score)"}]}, {"sequence": "GGCUAGAACUAGUGGAUCCCCCGGCGCCCGGCGGCUCGAGCCCGGGUAAGUGUAUAUAGUCUGCAUGCCGCCGGGCGCCAUGCCUGCAGGUCGACUCUAGAAAACAUG", "values": [{"measurement": "binding signal", "setting": "PUM1 PUF domain R4-SRG", "value": "1.37 log2 enrichment (interaction score)"}, {"measurement": "binding signal", "setting": "PUM1 PUF domain R4-FNM", "value": "3.46 log2 enrichment (interaction score)"}]}, {"sequence": "GGCUAGAACUAGUGGAUCCCCCGGCGCCCGGCGGCUCGAGCCCGGGUAAGUGAAAAUAGUCUGCAUGCCGCCGGGCGCCAUGCCUGCAGGUCGACUCUAGAAAACAUG", "values": [{"measurement": "binding signal", "setting": "PUM1 PUF domain R6-VFK", "value": "8.43 log2 enrichment (interaction score)"}]}, {"sequence": "GGCUAGAACUAGUGGAUCCCCCGGCGCCCGGCGGCUCGAGCCCGGGUAAGUGCAAAUAGUCUGCAUGCCGCCGGGCGCCAUGCCUGCAGGUCGACUCUAGAAAACAUG", "values": [{"measurement": "binding signal", "setting": "PUM1 PUF domain R6-VFK", "value": "1.94 log2 enrichment (interaction score)"}]}, {"sequence": "GGCUAGAACUAGUGGAUCCCCCGGCGCCCGGCGGCUCGAGCCCGGGUAAGCGUAAAUAGUCUGCAUGCCGCCGGGCGCCAUGCCUGCAGGUCGACUCUAGAAAACAUG", "values": [{"measurement": "binding signal", "setting": "PUM1 PUF domain R8-PWI", "value": "4.09 log2 enrichment (interaction score)"}]}]}
